Out of some 5,500 compounds screened, about 2,000 (36%) were called active. Another 18% or so got no clear call; they are omitted. Rule as the data show it: active = normalized growth mostly below about 0.91 (no sharp cut-off); inconclusive = no clear call, values can overlap the other calls; inactive = mostly above about 0.92. This is one part of the list.
Experiment: chemical genetic growth profiling, strain panel (AID 1159580);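 also: tested at 20 µM; growth read once vehicle control cultures reached saturation at 30 °C; 1 = growth at the plate median or of vehicle wells; lower values mean less growth of the strain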
Settings: S. cerevisiae deletion strains, growth OD
[1] = locus YHR030C, strain SLT2, stronger effect = lower value
[2] = locus YHR079C, strain IRE1, stronger effect = lower value
[3] = locus YJL095W, strain BCK1, stronger effect = lower value
[4] = locus YJR066W, strain TOR1, stronger effect = lower value
[5] = locus YLR113W, strain HOG1, stronger effect = lower value
[6] = locus YNL183C, strain NPR1, stronger effect = lower value
[7] = locus YOR231W, strain MKK1, stronger effect = lower value
[8] = locus YPL256C, strain CLN2, stronger effect = lower value
[9] = locus YAL040C, strain CLN3, stronger effect = lower value
[10] = locus YCL061C, strain MRC1 (second series), stronger effect = lower value
[11] = locus YDR150W, strain NUM1, stronger effect = lower value
[12] = locus YDR363W, strain ESC2, stronger effect = lower value
[13] = locus YER002W, strain NOP16, stronger effect = lower value
[14] = locus YGR078C, strain PAC10, stronger effect = lower value
[15] = locus YJR075W, strain HOC1, stronger effect = lower value
[16] = locus YNL128W, strain TEP1, stronger effect = lower value
[17] = locus YNL153C, strain GIM3, stronger effect = lower value
[18] = locus YNL175C, strain NOP13, stronger effect = lower value
[19] = locus YNL197C, strain WHI3, stronger effect = lower value
[20] = locus YNL224C, strain SQS1, stronger effect = lower value
[21] = locus YOR083W, strain WHI5 (second series), stronger effect = lower value
[22] = locus YPL055C, strain LGE1, stronger effect = lower value
[23] = locus YPL241C, strain CIN2, stronger effect = lower value
[24] = locus YGR229C, strain SMI1, stronger effect = lower value
[25] = locus YMR263W, strain SAP30, stronger effect = lower value
[26] = locus YNL322C, strain KRE1, stronger effect = lower value

Measured: normalized growth

COC(=O)C(OC(C)=O)[C@H]1C(C)(C)C(OC(C)=O)[C@@H]2CC3=C4CC(=O)O[C@@H](c5ccoc5)[C@]4(C)CCC3[C@@]1(C)C2=O (some centres undefined)
inactive: [1] 0.961 | [2] 0.967 | [3] 0.979 | [4] 0.917 | [5] 0.99 | [6] 0.932 | [7] 0.989 | [8] 0.951

CN(N=O)c1cc(O)ccc1O
inactive: [9] 0.98 | [10] 0.99 | [11] 1 | [12] 0.975 | [13] 1 | [14] 0.988 | [15] 0.989 | [16] 0.993 | [17] 1.02 | [18] 0.983 | [19] 1.01 | [20] 0.991 | [21] 0.991 | [22] 0.972 | [23] 0.987

CCC(NC(C)C)C(O)c1ccc(O)c(O)c1 (centres undefined)
inactive: [9] 1 | [10] 0.992 | [12] 1.02 | [13] 1.01 | [14] 1.02 | [24] 0.976 | [1] 1.01 | [2] 0.97 | [3] 0.982 | [4] 0.954 | [5] 0.99 | [25] 1.02 | [17] 1 | [18] 1.02 | [6] 0.923 | [19] 1.02 | [20] 1.01 | [26] 0.992 | [21] 1.03 | [7] 0.982 | [23] 0.991 | [8] 0.96

CN(N=O)c1ccc(O)c(O)c1
inactive: locus YAL013W, strain DEP1, stronger effect = lower value 0.957 | [9] 0.997 | [10] 0.946 | [12] 0.928 | [13] 0.974 | [14] 0.972 | [15] 0.93 | [25] 0.998 | [18] 0.976 | [19] 0.964 | [20] 0.994 | [21] 0.98 | [22] 0.993
active: [11] 0.934

CC(C)C[C@H](NC(=O)[C@@H](O)[C@H](N)Cc1ccccc1)C(=O)O
inactive: [9] 1.05 | [10] 1.01 | [11] 1.03 | [12] 0.994 | [13] 1.02 | [14] 0.998 | [17] 1.03 | [18] 0.997 | [19] 0.996 | [20] 1.01 | [21] 0.989 | [22] 1.02

CC(C)CC(NC(=O)C(Cc1ccccc1)NC(=O)CNC(=O)CNC(=O)C(N)Cc1ccc(O)cc1)C(=O)O (centres undefined)
inactive: locus YBR021W, strain FUR4, stronger effect = lower value 0.858 | locus YBR229C, strain ROT2, stronger effect = lower value 0.95 | locus YCL029C, strain bik1, stronger effect = lower value 0.979 | locus YDL035C, strain GPR1, stronger effect = lower value 0.956 | locus YDL074C, strain BRE1, stronger effect = lower value 1.01 | locus YDL101C, strain DUN1, stronger effect = lower value 1.02 | locus YDL185W, strain tfp1, stronger effect = lower value 0.973 | locus YDL192W, strain arf1, stronger effect = lower value 0.995 | locus YDR101C, strain arx1, stronger effect = lower value 0.976 | [11] 0.989 | locus YDR162C, strain NBP2, stronger effect = lower value 0.951 | locus YDR318W, strain mcm21, stronger effect = lower value 0.991 | locus YDR388W, stronger effect = lower value 0.978 | locus YDR502C, strain sam2, stronger effect = lower value 1.01 | locus YEL061C, strain CIN8, stronger effect = lower value 0.987 | locus YER110C, stronger effect = lower value 0.988 | locus YER155C, strain BEM2, stronger effect = lower value 1.01 | locus YER167W, strain BCK2, stronger effect = lower value 0.989 | locus YGL078C, strain dbp3, stronger effect = lower value 0.999 | locus YGL086W, strain mad1, stronger effect = lower value 1 | locus YGL248W, strain PDE1, stronger effect = lower value 1 | locus YGR135W, strain pre9, stronger effect = lower value 0.96 | [24] 0.963 | locus YGR252W, strain gcn5, stronger effect = lower value 1.07 | [1] 0.984 | locus YHR079C, strain IRE1 (second series), stronger effect = lower value 0.996 | locus YHR094C, strain hxt1, stronger effect = lower value 0.982 | locus YHR129C, strain ARP1, stronger effect = lower value 0.998 | locus YHR200W, strain rpn10, stronger effect = lower value 0.994 | locus YIL066C, strain RNR3, stronger effect = lower value 0.948 | locus YIL073C, strain SPO22, stronger effect = lower value 1.28 | locus YIL125W, strain kgd1, stronger effect = lower value 0.993 | locus YIR030C, strain dcg1, stronger effect = lower value 1 | [3] 1.06 | locus YJL134W, strain LCB3, stronger effect = lower value 0.987 | locus YJL168C, strain set2, stronger effect = lower value 1.01 | locus YJL187C, strain SWE1 (second series), stronger effect = lower value 1.03 | locus YJR043C, strain POL32, stronger effect = lower value 0.976 | locus YKL009W, strain mrt4, stronger effect = lower value 1.01 | locus YKL068W, stronger effect = lower value 0.989 | locus YKL085W, strain MDH1 (second series), stronger effect = lower value 0.99 | locus YKL085W, strain MDH1, stronger effect = lower value 0.99 | locus YKL190W, strain CNB1, stronger effect = lower value 1 | locus YKR001C, strain vps1, stronger effect = lower value 1.01 | locus YLR058C, strain SHM2, stronger effect = lower value 0.981 | locus YLR102C, strain apc9, stronger effect = lower value 0.994 | locus YLR268W, strain sec22, stronger effect = lower value 1.01 | locus YLR330W, strain CHS5, stronger effect = lower value 0.986 | locus YLR342W, strain FKS1 (second series), stronger effect = lower value 0.889 | locus YLR371W, strain rom2, stronger effect = lower value 0.988 | locus YLR418C, strain cdc73, stronger effect = lower value 1 | locus YML016C, strain PPZ1, stronger effect = lower value 0.975 | locus YML032C, strain rad52, stronger effect = lower value 0.97 | locus YML124C, strain tub3, stronger effect = lower value 0.998 | locus YMR078C, strain ctf18, stronger effect = lower value 0.986 | locus YMR223W, strain ubp8, stronger effect = lower value 0.988 | locus YMR307W, strain GAS1, stronger effect = lower value 1.01 | locus YNL067W, strain RPL9B, stronger effect = lower value 1.05 | [16] 0.969 | locus YNL233W, strain BNI4, stronger effect = lower value 1.04 | locus YNL250W, strain rad50, stronger effect = lower value 0.981 | locus YNL271C, strain bni1, stronger effect = lower value 0.988 | locus YNL298W, strain CLA4, stronger effect = lower value 0.979 | locus YNL307C, strain MCK1, stronger effect = lower value 0.987 | [26] 0.997 | locus YNR052C, strain pop2, stronger effect = lower value 0.981 | locus YOL012C, strain htz1 0.972 | locus YOL147C, strain pex11, stronger effect = lower value 0.993 | locus YOR061W, strain CKA2, stronger effect = lower value 0.961 | locus YOR069W, strain VPS5, stronger effect = lower value 0.99 | locus YOR136W, strain idh2, stronger effect = lower value 1.02 | locus YOR144C, strain elg1, stronger effect = lower value 0.995 | locus YOR184W, strain ser1, stronger effect = lower value 0.996 | locus YOR316C, strain cot1, stronger effect = lower value 0.989 | [22] 0.988 | [23] 0.985 | locus YPR119W, strain clb2, stronger effect = lower value 0.992 | locus YPR141C, strain kar3, stronger effect = lower value 0.991 | locus YPR163C, strain tif3, stronger effect = lower value 0.979 | locus YPR167C, strain met16, stronger effect = lower value 0.997 | strain wtn01, stronger effect = lower value 0.987
active: locus YLR039C, strain RIC1, stronger effect = lower value 1.38 [resistant] | locus YLR262C, strain YPT6, stronger effect = lower value 1.46 [resistant]
